In PubChem BioAssay (EPA / NIEHS):
The source made the active and inactive calls. How the source made its calls, unless noted: active means hit-call score of the fitted dose curve at least 0.9, where 1 is the maximum; inactive means score below 0.9.

What was measured:
[1] = read-out: Protein phosphatase 2A (PPP2R4), PTPA (gene 5524); experiment: LTEA_HepaRG_PPP2R4: Life Technologies and Expression Analysis (LTEA) Assay for Protein phosphatase 2A (PPP2R4) using HepaRG (AID 2283522); details: mRNA level, 48 h; actives raise or lower the signal
How it was run: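 Using HepaRG cultures maintained in 0.5% DMSO, chemicals are tested 48 h at up to 100 uM in duplicate. Induction or suppression of PPP2R4 mRNA, measured by qRT-PCR, is fitted bidirectionally against the vehicle baseline.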

[2] = read-out: Phosphatase and tensin (PTEN), PTEN (gene 5728); experiment: LTEA_HepaRG_PTEN: Life Technologies and Expression Analysis (LTEA) Assay for Phosphatase and tensin (PTEN) using HepaRG (AID 2283523); details: mRNA level, 48 h; actives raise or lower the signal
How it was run: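 HepaRG, 48 h exposure, 8-pt half-log series from 100 uM top, 0.5% DMSO vehicle, duplicates. Readout: Fluidigm qRT-PCR of PTEN transcript; housekeeping normalization (ACTB, GAPDH, POLR2A). Gain or loss fitted relative to DMSO baseline.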

[3] = read-out: solute carrier (SLC22A1), SLC22A1 (gene 6580); experiment: LTEA_HepaRG_SLC22A1: Life Technologies and Expression Analysis (LTEA) Assay for solute carrier (SLC22A1) using HepaRG (AID 2283524); details: mRNA level, 48 h; actives raise or lower the signal
How it was run: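 qRT-PCR readout (TaqMan, Fluidigm arrays) of SLC22A1 transcript, normalized to three housekeeping genes; bidirectional curve fit relative to 0.5% DMSO vehicle. Differentiated human HepaRG cells, 48 h chemical exposure, top concentration 100 uM, half-log steps, eight points.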

[4] = read-out: Pyruvate Dehydrogenase Kinase 4 (PDK4), PDK4 (gene 5166); experiment: LTEA_HepaRG_PDK4: Life Technologies and Expression Analysis (LTEA) Assay for Pyruvate Dehydrogenase Kinase 4 (PDK4) using HepaRG (AID 2283525); details: mRNA level, 48 h; actives raise or lower the signal
How it was run: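 HepaRG (human liver line), 48 h chemical exposure, 8-pt half-log CRC top 100 uM, 0.5% DMSO vehicle, duplicates. Readout: TaqMan qRT-PCR of PDK4 mRNA, housekeeping-normalized; gain/loss fit relative to DMSO baseline.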

[5] = read-out: NAD(P)H dehydrogenase [quinone] 1 (NQO1), NQO1 (gene 1728); experiment: LTEA_HepaRG_NQO1: Life Technologies and Expression Analysis (LTEA) Assay for NAD(P)H dehydrogenase [quinone] 1 (NQO1) using HepaRG (AID 2283526); details: mRNA level, 48 h; actives raise or lower the signal
How it was run: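 In this assay, gene expression is read by qRT-PCR after 48 h exposure of HepaRG cells to eight concentrations (max 100 uM, half-log) in 0.5% DMSO. Each chemical runs in duplicate, and activity is scored relative to vehicle.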

[6] = read-out: Nuclear factor erythroid 2-related factor 2 (Homo sapiens) (UniProt Q16236); experiment: LTEA_HepaRG_NFE2L2: Life Technologies and Expression Analysis (LTEA) Assay for Nuclear factor erythroid 2-related factor 2 (NFE2L2) Transcription Factor using HepaRG (AID 2283527); details: mRNA level, 48 h; actives raise or lower the signal
How it was run: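 HepaRG, 48 h dosing, 8-pt half-log series from 100 uM in 0.5% DMSO, duplicates. Read-out: NFE2L2 mRNA by qRT-PCR (ACTB/GAPDH/POLR2A normalization). Bidirectional curve fit vs DMSO baseline.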

[7] = read-out: succinate dehydrogenase complex iron sulfur subunit B (SDHB), SDHB (gene 6390); experiment: LTEA_HepaRG_SDHB: Life Technologies and Expression Analysis (LTEA) Assay for succinate dehydrogenase complex iron sulfur subunit B (SDHB) using HepaRG (AID 2283528); details: mRNA level, 48 h; actives raise or lower the signal
How it was run: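 SDHB transcript level read by TaqMan qRT-PCR, housekeeping-normalised (ACTB, GAPDH, POLR2A), after 48 h chemical treatment of plated HepaRG cells; eight concentrations top 100 uM, half-log steps, 0.5% DMSO, duplicates; fitted both directions against DMSO.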

[8] = read-out: Signal transducer and activator of transcription 3 (Homo sapiens) (UniProt P40763); experiment: LTEA_HepaRG_STAT3: Life Technologies and Expression Analysis (LTEA) Assay for Signal transducer and activator of transcription (STAT3) using HepaRG (AID 2283529); details: mRNA level, 48 h; actives raise or lower the signal
How it was run: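 HepaRG, 48 h exposure, 8-pt half-log series (top 100 uM), 0.5% DMSO vehicle, duplicates. Readout: STAT3 transcript by Fluidigm qRT-PCR, housekeeping-normalized; bidirectional fit vs DMSO baseline.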

[9] = read-out: solute carrier (SLCO1B1), SLCO1B1 (gene 10599); experiment: LTEA_HepaRG_SLCO1B1: Life Technologies and Expression Analysis (LTEA) Assay for solute carrier (SLCO1B1) using HepaRG (AID 2283530); details: mRNA level, 48 h; actives raise or lower the signal
How it was run: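 SLCO1B1 transcript levels were quantified by TaqMan qRT-PCR using three housekeeping genes for normalization. This followed 48 h chemical exposure (100 uM top, half-log, 8 points, 0.5% DMSO) of HepaRG liver cells, with gain or loss fitted relative to DMSO.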

[10] = read-out: sulfotransferase 2A1 (SULT2A1), SULT2A1 (gene 6822); experiment: LTEA_HepaRG_SULT2A1: Life Technologies and Expression Analysis (LTEA) Assay for sulfotransferase 2A1 (SULT2A1) using HepaRG (AID 2283531); details: mRNA level, 48 h; actives raise or lower the signal
How it was run: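 Expression change of SULT2A1, by qRT-PCR with three housekeeping-gene normalization, was scored bidirectionally versus DMSO. Cells: differentiated HepaRG, dosed in duplicate for 48 h across 8 points, highest 100 µM, half-log dilution, 0.5% DMSO.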

[11] = read-out: Transforming Growth Factor (TGFA), TGFA (gene 7039); experiment: LTEA_HepaRG_TGFA: Life Technologies and Expression Analysis (LTEA) Assay for Transforming Growth Factor (TGFA) using HepaRG (AID 2283532); details: mRNA level, 48 h; actives raise or lower the signal
How it was run: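 qRT-PCR read-out of TGFA transcript, normalized to three housekeeping genes, fitted bidirectionally against 0.5% DMSO baseline. Human HepaRG cultures received chemicals for 48 h at eight half-log concentrations, top 100 uM.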

[12] = read-out: Transforming Growth Factor (TGFB1), TGFB1 (gene 7040); experiment: LTEA_HepaRG_TGFB1: Life Technologies and Expression Analysis (LTEA) Assay for Transforming Growth Factor (TGFB1) Transporter using HepaRG (AID 2283533); details: mRNA level, 48 h; actives raise or lower the signal
How it was run: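 TGFB1 transcript measured by qRT-PCR with normalisation to three housekeeping genes (ACTB, GAPDH, POLR2A); human HepaRG line treated in duplicate for 48 hr with an 8-point series topping at 100 uM, 0.5% DMSO vehicle, bidirectionally fitted.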

[13] = read-out: TIMP1, TIMP1 (gene 7076); experiment: LTEA_HepaRG_TIMP1: Life Technologies and Expression Analysis (LTEA) Assay for TIMP1 using HepaRG (AID 2283534); details: mRNA level, 48 h; actives raise or lower the signal
How it was run: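 Bidirectional change in TIMP1 transcript versus 0.5% DMSO, measured by TaqMan qRT-PCR with three housekeeping genes for normalization. HepaRG human liver cells dosed 48 h in duplicate, top concentration 100 uM with half-log dilutions.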

[14] = read-out: Tumor necrosis factor receptor 1 (TNFRSF1A), TNFRSF1A (gene 7132); experiment: LTEA_HepaRG_TNFRSF1A: Life Technologies and Expression Analysis (LTEA) Assay for Tumor necrosis factor receptor 1 (TNFRSF1A) using HepaRG (AID 2283535); details: mRNA level, 48 h; actives raise or lower the signal
How it was run: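 mRNA measured by qRT-PCR (TaqMan, Fluidigm arrays) against ACTB/GAPDH/POLR2A housekeepers after 48 h chemical exposure of HepaRG cells. Top concentration 100 uM, half-log 8-point series, duplicates; vehicle 0.5% DMSO, both fit directions.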

[15] = read-out: Thyroid Hormone Responsive (THRSP), THRSP (gene 7069); experiment: LTEA_HepaRG_THRSP: Life Technologies and Expression Analysis (LTEA) Assay for Thyroid Hormone Responsive (THRSP) using HepaRG (AID 2283536); details: mRNA level, 48 h; actives raise or lower the signal
How it was run: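 qRT-PCR read-out (Fluidigm TaqMan), housekeeping-normalized (ACTB/GAPDH/POLR2A). HepaRG, 48 h chemical exposure, 8-pt half-log series from 100 uM in 0.5% DMSO, duplicates. Bidirectional curve fit vs 0.5% DMSO baseline.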

[16] = read-out: Cellular tumor antigen p53 (Homo sapiens) (UniProt P04637); experiment: LTEA_HepaRG_TP53: Life Technologies and Expression Analysis (LTEA) Assay for Tumor Protein P53 (TP53) using HepaRG (AID 2283537); details: mRNA level, 48 h; actives raise or lower the signal
How it was run: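 TP53 transcript measured by qRT-PCR, normalized to three housekeeping genes, after 48 h treatment of human HepaRG cultures with chemicals from 100 uM downward in half-log steps (0.5% DMSO vehicle, serum-free induction medium). Up- or down-regulation fitted against DMSO.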

[17] = read-out: UDP glucuronosyltransferase (UGT1A1), UGT1A1 (gene 54658); experiment: LTEA_HepaRG_UGT1A1: Life Technologies and Expression Analysis (LTEA) Assay for UDP glucuronosyltransferase (UGT1A1) using HepaRG (AID 2283538); details: mRNA level, 48 h; actives raise or lower the signal
How it was run: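 mRNA induction or loss of UGT1A1, by TaqMan qRT-PCR, in duplicate HepaRG wells after 48 h exposure to half-log dilutions topping at 100 uM; DMSO (0.5%) served as baseline.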

[18] = read-out: UDP glucuronosyltransferase (UGT1A6), UGT1A6 (gene 54578); experiment: LTEA_HepaRG_UGT1A6: Life Technologies and Expression Analysis (LTEA) Assay for UDP glucuronosyltransferase (UGT1A6) using HepaRG (AID 2283539); details: mRNA level, 48 h; actives raise or lower the signal
How it was run: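 Expression was quantified by TaqMan qRT-PCR on Fluidigm arrays with ACTB/GAPDH/POLR2A normalization and bidirectional fitting against 0.5% DMSO. HepaRG cells (~100,000/well) were treated in duplicate for 48 h at eight half-log concentrations up to 100 uM in serum-free induction medium.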

[19] = read-out: X-box binding protein 1 (XBP1), XBP1 (gene 7494); experiment: LTEA_HepaRG_XBP1: Life Technologies and Expression Analysis (LTEA) Assay for X-box binding protein 1 (XBP1) using HepaRG (AID 2283540); details: mRNA level, 48 h; actives raise or lower the signal
How it was run: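 XBP1 transcript by qRT-PCR (housekeeping-normalized: ACTB, GAPDH, POLR2A) after 48 h chemical treatment of HepaRG cells, 8-point half-log series topping at 100 uM, vehicle 0.5% DMSO. Gain and loss of signal fitted relative to DMSO.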

[20] = LTEA_HepaRG_LDH_cytotoxicity: Cytotoxicity Assessment in the Life Technologies and Expression Analysis (LTEA) Assay (AID 2283563; active means hit-call score of the fitted dose curve at least 0.9, where 1 is the maximum)
How it was run: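 LDH release into culture medium read after 48 h chemical treatment of HepaRG cells. Duplicate wells, eight-point half-log series topping at 100 uM, 0.5% DMSO vehicle and baseline.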

Measured: outcome

Chain of Nuclear factor erythroid 2-related factor 2 (Homo sapiens) (Q16236 whole entry, looked up): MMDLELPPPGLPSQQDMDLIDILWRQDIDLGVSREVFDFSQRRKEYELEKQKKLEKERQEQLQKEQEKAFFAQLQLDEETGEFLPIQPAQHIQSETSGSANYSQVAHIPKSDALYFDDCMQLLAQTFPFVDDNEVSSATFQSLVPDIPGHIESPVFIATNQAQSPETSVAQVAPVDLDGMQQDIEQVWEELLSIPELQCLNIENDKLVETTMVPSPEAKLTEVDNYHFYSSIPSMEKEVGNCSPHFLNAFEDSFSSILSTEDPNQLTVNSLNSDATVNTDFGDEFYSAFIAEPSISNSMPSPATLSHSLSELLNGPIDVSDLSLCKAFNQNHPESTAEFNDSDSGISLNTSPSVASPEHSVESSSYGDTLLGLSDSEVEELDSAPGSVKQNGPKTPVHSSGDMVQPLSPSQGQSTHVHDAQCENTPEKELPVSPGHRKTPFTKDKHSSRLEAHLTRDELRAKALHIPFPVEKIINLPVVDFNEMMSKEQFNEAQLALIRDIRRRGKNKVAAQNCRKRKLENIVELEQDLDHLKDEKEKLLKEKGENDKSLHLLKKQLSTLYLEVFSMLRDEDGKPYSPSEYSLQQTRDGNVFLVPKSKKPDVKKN
Chain of Signal transducer and activator of transcription 3 (Homo sapiens) (P40763 whole entry, looked up): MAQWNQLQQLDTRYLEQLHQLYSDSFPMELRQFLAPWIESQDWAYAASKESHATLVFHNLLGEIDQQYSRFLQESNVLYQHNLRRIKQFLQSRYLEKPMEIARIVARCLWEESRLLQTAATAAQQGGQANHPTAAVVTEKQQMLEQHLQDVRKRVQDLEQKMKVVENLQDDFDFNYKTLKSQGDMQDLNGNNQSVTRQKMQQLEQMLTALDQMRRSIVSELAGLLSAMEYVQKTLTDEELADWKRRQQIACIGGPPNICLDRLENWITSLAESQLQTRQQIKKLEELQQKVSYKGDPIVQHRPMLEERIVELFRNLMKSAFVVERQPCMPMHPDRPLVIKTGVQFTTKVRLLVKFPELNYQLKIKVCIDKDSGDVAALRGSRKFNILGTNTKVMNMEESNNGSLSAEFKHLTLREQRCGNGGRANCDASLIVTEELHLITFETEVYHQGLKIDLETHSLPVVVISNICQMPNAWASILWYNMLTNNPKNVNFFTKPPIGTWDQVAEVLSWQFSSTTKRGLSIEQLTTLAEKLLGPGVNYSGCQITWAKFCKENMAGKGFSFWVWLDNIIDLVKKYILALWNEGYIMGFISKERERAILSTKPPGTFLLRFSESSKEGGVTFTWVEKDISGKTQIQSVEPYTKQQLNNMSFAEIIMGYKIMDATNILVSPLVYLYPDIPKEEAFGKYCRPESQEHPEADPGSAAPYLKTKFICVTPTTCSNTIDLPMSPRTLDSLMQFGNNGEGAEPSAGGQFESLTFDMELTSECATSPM
Chain of Cellular tumor antigen p53 (Homo sapiens) (P04637 whole entry, looked up): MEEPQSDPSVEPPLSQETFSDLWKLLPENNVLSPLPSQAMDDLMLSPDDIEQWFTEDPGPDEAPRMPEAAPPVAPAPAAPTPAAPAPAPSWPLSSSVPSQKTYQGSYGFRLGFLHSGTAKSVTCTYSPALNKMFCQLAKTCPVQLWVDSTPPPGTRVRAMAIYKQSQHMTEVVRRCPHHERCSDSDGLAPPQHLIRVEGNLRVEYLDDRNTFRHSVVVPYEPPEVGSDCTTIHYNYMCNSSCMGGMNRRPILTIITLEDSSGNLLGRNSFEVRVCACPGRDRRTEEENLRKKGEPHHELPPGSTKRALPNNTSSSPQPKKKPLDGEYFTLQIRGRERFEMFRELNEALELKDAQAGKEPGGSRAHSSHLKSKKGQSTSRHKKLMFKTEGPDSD

O=C(CCl)c1ccccc1
inactive: all assays above

O=[N+]([O-])c1ccc(Cl)cc1
inactive: all assays above

N#CCCCCC#N
inactive: all assays above
